Hits are enriched below; roughly 5% of the tested compounds scored in any of these assays.
EBI2 block – antagonists of human EBI2 receptor; P32249; inhibition, % at 5 µM; AID 651636; hit rate 0.81% among 360,000; EBI2 beta-arrestin recruitment, luminescence, 7a,25-OHC stimulated; in the data active = inhibition above about 38%;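 also: enzyme fragment complementation signal reports receptor beta-arrestin coupling in cells; 0% = agonist plus DMSO wells and 100% = wells without agonist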
SENP6 inh – blocks the human protease SENP6; Recombinant SENP6 catalytic domain, aminoluciferin luminescence; AID 2599; hit rate 1.8% among 330,000; inhibition, % at 10 µM; Q9GZR1;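 active = inhibition above about 50% at the single tested dose, limit read from the data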;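 also: plate controls were DMSO wells with enzyme for no effect and DMSO wells lacking enzyme for full effect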
SENP8 block-1 – inhibitors of human SENP8 protease; Q96LD8; purified SENP8, Z-RLRGG-aminoluciferin cleavage, luminescence; inhibition, % at 10 µM; hit rate 1.2% among 330,000; in the data active = inhibition above about 50%
AHR activator – activators of human aryl hydrocarbon receptor; hit rate 2.5% among 320,000; AHR-responsive luciferase reporter cells, luminescence; activation, % at 5 µM; in the data active = activation above about 47%;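 also: 0% = vehicle wells and 100% = reference agonist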
SENP7 block – inhibitors of human SENP7 protease; Q9BQF6; recombinant SENP7, Z-RLRGG-aminoluciferin luminescence, 40 min; inhibition, % at 5 µM; hit rate 1.5% among 330,000; AID 434973;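 active = inhibition above about 50% at the single test dose, limit read from the data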;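 also: plate controls were DMSO with enzyme for no effect and no enzyme buffer wells for full effect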
Target sequence (Q9BQF6 706-1050 limits assumed): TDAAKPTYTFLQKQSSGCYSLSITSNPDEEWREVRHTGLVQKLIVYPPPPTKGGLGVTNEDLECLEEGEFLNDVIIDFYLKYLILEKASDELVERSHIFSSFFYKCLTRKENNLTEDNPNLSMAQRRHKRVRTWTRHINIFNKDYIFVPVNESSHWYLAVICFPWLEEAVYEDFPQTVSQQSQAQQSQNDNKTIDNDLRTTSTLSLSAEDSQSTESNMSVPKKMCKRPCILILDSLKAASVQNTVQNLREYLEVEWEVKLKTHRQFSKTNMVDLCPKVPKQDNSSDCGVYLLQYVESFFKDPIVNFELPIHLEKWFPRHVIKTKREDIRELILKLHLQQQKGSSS
SENP8 block-2 – inhibitors of human SENP8 protease. Q96LD8. recombinant SENP8, Nedd8 substrate fluorescence. inhibition, % at 20 µM. hit rate 0.64% among 360,000. AID 602440; in the data active = inhibition mostly above about 40%, no sharp cut-off; inactive = mostly below about 27%
SENP8 confirm – human SENP8 inhibition, confirmed; shares compounds with SENP7 block; Recombinant SENP8, Z-RLRGG-aminoluciferin luminescence, 60 min; inhibition, % at 12.5 µM; hit rate 40% among 6,200; AID 488912;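 active = mean inhibition across replicates above about 50%, limit read from the data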
SENP6 confirm – confirmation of human SENP6 protease inhibitors. AID 488915. recombinant SENP6, Z-RLRGG-aminoluciferin luminescence. shares compounds with SENP7 block. hit rate 58% among 6,200. inhibition, % at 12.5 µM
SENP7 conf – confirmation of human SENP7 protease inhibitors. shares compounds with SENP7 block. recombinant SENP7, Z-RLRGG-aminoluciferin luminescence, 40 min. inhibition, % at 12.5 µM. hit rate 69% among 6,200. AID 488917
Casp3 select – caspase-3 inhibition (SENP selectivity assay) | shares compounds with SENP7 block | purified caspase-3, Z-DEVD-aminoluciferin luminescence, 60 min | inhibition, % at 12.5 µM | hit rate 60% among 6,200 | AID 488918;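 active = mean inhibition above about 50%, limit read from the data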;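 also: plate controls were enzyme with DMSO for no effect and wells without caspase-3 for full effect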
Target sequence (P42574 28-227 limits assumed): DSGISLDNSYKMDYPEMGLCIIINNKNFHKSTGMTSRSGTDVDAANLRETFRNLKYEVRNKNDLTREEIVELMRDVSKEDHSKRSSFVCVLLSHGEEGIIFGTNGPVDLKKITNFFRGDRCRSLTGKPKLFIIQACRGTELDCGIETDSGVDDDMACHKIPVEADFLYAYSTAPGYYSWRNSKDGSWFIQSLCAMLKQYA
Luc interf – interferes with luciferase luminescence in SENP counter-screen | shares compounds with SENP7 block | Pre-incubated SENP8/Z-RLRGG-aminoluciferin, luciferase luminescence interference | inhibition, % at 12.5 µM | hit rate 39% among 6,200 | AID 488919;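 active = mean inhibition above about 50% when retested at one dose, limit read from the data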;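 also: plate controls were DMSO wells with completed reaction for no effect and substrate without enzyme for full effect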
* marks the source's active call; other numbers are inactive results; . = not tested or not shown.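 The calls were made as follows, unless noted: active = mean inhibition above about 50% in the one-dose retest (limit read from the data); inactive = the rest.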

SMILES	EBI2 block	SENP6 inh	SENP8 block-1	AHR activator	SENP7 block	SENP8 block-2	SENP8 confirm	SENP6 confirm	SENP7 conf	Casp3 select	Luc interf
COc1ccc(-c2coc3cc(O)c(OC)cc3c2=O)cc1	3	46	39	0	53*	-495	27	27	75*	75*	56*
CN1CCN(c2ccccc2NC(=O)c2ccc(-c3ccc(Br)cc3)o2)CC1	17	-13	-4	13	5	-54	.	.	.	.	.
C=C(C)C(O)Cc1c(OC)ccc(C(=O)/C=C/c2ccc(O)cc2)c1O (configuration not stated)	17	-17	-17	0	-10	5	.	.	.	.	.
CC(C)NC(=O)CC1C(=O)N(Cc2ccccc2)C(C)c2nc3ccccc3n21 (configuration not stated)	-2	-6	0	-2	0	0	.	.	.	.	.
CN1C(=O)S/C(=C/c2ccc(OCc3cccc(C(=O)O)c3)cc2)C1=O	-15	92*	78*	9	57*	-30	62*	67*	58*	16	35
Cc1cccn2c(=O)nc(SCC(=O)N3CCC(Cc4ccccc4)CC3)nc12	6	-10	5	0	6	-228	.	.	.	.	.
COc1cc(C=O)ccc1OCc1ccccc1Br	-15	75*	70*	12	66*	15	-8	68*	89*	69*	73*
NC(=O)c1nc(-c2cccs2)nc2c1[nH]c(=O)n2-c1ccc(F)cc1	-1	-11	-10	46	-15	-413	.	.	.	.	.
CCOc1ccccc1-c1nc(C(N)=O)c2[nH]c(=O)n(-c3ccccc3)c2n1	2	-14	0	26	5	-331	.	.	.	.	.
O=C(NCc1ccccc1)C(c1ccc(-c2ccccc2)cc1)N1CCN(C(=O)C2CCCO2)CC1 (configuration not stated)	-1	.	.	.	.	18	.	.	.	.	.
Cc1ccc(/C=N/Nc2ccc(Cl)c(C(=O)O)c2)s1	2	96*	84*	3	84*	-55	96*	96*	101*	50*	94*
COC(=O)c1ccc(COn2nnc3ccccc32)cc1	-2	56*	37	25	52*	13	34	32	76*	70*	34
Fc1ccc(/C=C/c2nnc(-c3cccs3)o2)cc1	-18	61*	20	-5	67*	-409	0	0	15	27	12
c1ccc(Nc2nnc(-c3cccnc3)s2)cc1	1	80*	72*	7	87*	-308	9	14	13	27	29
O=C(O)CN1C(=O)/C(=C\c2ccc(OC(=O)c3ccco3)cc2)SC1=S	1	71*	59*	1	1	17	66*	62*	79*	83*	69*
C[C@@H]1CN([C@H](C)CO)C(=O)CCCn2cc(nn2)CO[C@H]1CN(C)C(=O)Nc1ccc(-c2cccs2)cc1	-2	.	.	.	.	-104	.	.	.	.	.
COc1ccc(-c2nc(N3CCN(C)CC3)sc2-c2ccc(OC)cc2)cc1	5	-18	-4	2	-3	-67	.	.	.	.	.
O=C(O)c1ccc(N2Cc3ccccc3C2)cc1O	-15	70*	65*	4	-2	-3	4	71*	89*	90*	75*
Cn1cnnc1SCC(=O)c1cc2ccccc2oc1=O	-1	-15	4	18	67*	-31	10	9	4	-2	-6
CCOC(=O)Nc1cccc(C(=O)O)c1	4	61*	35	3	55*	5	52*	54*	86*	34	71*
Cc1cc(C(=O)CSc2nnc3ccccn23)c(C)n1-c1ccccc1	-24	62*	37	-8	52*	6	35	36	79*	79*	61*
Oc1ccc(N=Nc2ccc3ccccc3c2)cc1	20	98*	98*	18	101*	30	99*	100*	102*	98*	94*
CCC1CCCCN1C(=O)Nc1ccc(F)cc1 (configuration not stated)	-12	-6	-8	-4	-9	6	.	.	.	.	.
Cc1cc(C)cc(OCC(=O)N/N=C/c2ccccn2)c1	-3	0	7	13	-5	7	.	.	.	.	.
Nc1c(C(=O)NCc2ccccc2)c2nc3ccccc3nc2n1CCCN1CCOCC1	13	74*	63*	0	22	-410	0	7	-2	-4	-5
SMILES	EBI2 block	SENP6 inh	SENP8 block-1	AHR activator	SENP7 block	SENP8 block-2	SENP8 confirm	SENP6 confirm	SENP7 conf	Casp3 select	Luc interf
Cc1nc(NC(=O)c2ccccc2)sc1-c1csc(NCc2ccccc2)n1	3	80*	64*	7	75*	-77	-7	-5	-5	21	12
CN(CC(=O)Nc1ccccc1Br)C(=O)c1ccccc1OCc1ccc(Cl)cc1	5	.	.	.	.	-1	.	.	.	.	.
Cc1ccnc(NC(=O)Nc2ccc(F)cc2)c1	2	71*	30	12	42	20	17	31	42	22	3
O=C(c1ccncc1)N1CCN(c2ccc(F)cc2)CC1	-4	-6	-7	2	5	30	.	.	.	.	.
CCCCn1nnnc1C(c1cc2ccccc2o1)N1CCCN(C(=O)OC(C)(C)C)CC1 (configuration not stated)	20	.	.	.	.	-6	.	.	.	.	.
Cc1cc(N)n(Cc2ccc(Cl)cc2)n1	-7	8	4	-1	5	2	.	.	.	.	.
CCCc1nc(SCC(=O)NC2CC2)c2c(C)c(C)sc2n1	-6	-8	3	23	3	4	.	.	.	.	.
COc1ccccc1C(=O)NC(=O)Nc1cccc(Cl)c1	18	79*	82*	45	85*	20	44	36	40	42	30
CC(=O)NC(Cc1c[nH]c2ccccc12)C(=O)NCCc1ccccn1 (configuration not stated)	-3	19	-7	3	-7	14	.	.	.	.	.
COCn1c(-c2cccc(Br)c2)nc2ccccc21	-4	51*	22	53*	40	10	23	20	65*	42	55*
Cc1ccc(NC(=O)COC(=O)[C@@H]2CC(O)CN2S(=O)(=O)c2ccc3c(c2)OCCO3)cc1 (some centres not stated)	-3	-7	4	3	3	14	.	.	.	.	.
Cc1ccc(C(=O)Nc2ccc3c(c2)OCCO3)c(C)c1	-4	91*	81*	-12	89*	-1	88*	88*	97*	93*	87*
O=C(COc1ccccc1F)Nc1cc(S(=O)(=O)Nc2cccc(Cl)c2)ccc1O	8	-11	-10	11	-7	6	.	.	.	.	.
CSc1nnc(C)c(/C=C/Nc2ccc(F)cc2F)n1	0	3	8	11	6	1	.	.	.	.	.

High-throughput results deposited in PubChem BioAssay by several laboratories.
